What all share (experiment): DAPPL (digital affinity profiling via proximity ligation, sequencing); 10 mM Tris-HCl pH 7.5, 50 mM NaCl, 1 mM DTT, 4% glycerol, room temperature, 30 min; GST-TFs on glutathione beads, 16-mer random dsDNA library, 0.1% formaldehyde crosslink after washing; high values mean tight binding
For experiment [1], the target named is T1, FLI1 (Homo sapiens, UniProt Q01543 1-452).
T1 sequence: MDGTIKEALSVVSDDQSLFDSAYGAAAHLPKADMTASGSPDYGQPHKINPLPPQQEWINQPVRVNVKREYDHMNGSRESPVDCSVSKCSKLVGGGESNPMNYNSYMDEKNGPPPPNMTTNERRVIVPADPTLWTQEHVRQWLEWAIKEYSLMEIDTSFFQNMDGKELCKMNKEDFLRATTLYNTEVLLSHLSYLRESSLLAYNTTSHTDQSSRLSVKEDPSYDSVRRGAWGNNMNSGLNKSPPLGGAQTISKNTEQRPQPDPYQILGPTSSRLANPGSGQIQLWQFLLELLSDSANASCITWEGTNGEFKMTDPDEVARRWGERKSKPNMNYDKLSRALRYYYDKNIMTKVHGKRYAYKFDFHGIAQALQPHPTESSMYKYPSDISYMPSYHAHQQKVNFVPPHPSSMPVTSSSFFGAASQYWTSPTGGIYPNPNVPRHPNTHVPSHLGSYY
To be noted: protein: recombinant; tags: N-terminal GST; dsDNA, one strand shown. The gist of the method:
(§1)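 Human transcription factors fused to GST were expressed in yeast, captured on glutathione beads, given DNA barcodes and pooled with a GST-only negative control. Pools were incubated with 200 nmole of a 16-mer random double-stranded DNA library in Tris/NaCl/DTT/glycerol buffer at room temperature for 30 min. They were then washed, crosslinked with 0.1% formaldehyde, proximity-ligated (BsaI/T4 ligase, 1 h, 37 °C), PCR-amplified and sequenced on an Illumina NextSeq500. Binding signal is each 6-mer's read frequency for a factor divided by its frequency for the GST control.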

Experiment [2] concerns the target T2, ELK4 (Homo sapiens, UniProt P28324-2 1-405).
T2 sequence: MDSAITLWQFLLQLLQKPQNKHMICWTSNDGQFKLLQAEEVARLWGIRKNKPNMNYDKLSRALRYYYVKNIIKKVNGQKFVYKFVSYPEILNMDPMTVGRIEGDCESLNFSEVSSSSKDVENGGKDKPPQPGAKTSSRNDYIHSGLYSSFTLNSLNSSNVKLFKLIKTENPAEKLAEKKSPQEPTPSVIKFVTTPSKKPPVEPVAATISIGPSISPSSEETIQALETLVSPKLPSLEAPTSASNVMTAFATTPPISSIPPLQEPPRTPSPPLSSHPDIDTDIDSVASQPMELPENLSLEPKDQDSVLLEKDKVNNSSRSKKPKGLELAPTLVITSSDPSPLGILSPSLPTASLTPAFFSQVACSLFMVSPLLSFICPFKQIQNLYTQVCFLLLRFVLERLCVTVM
Conditions: protein: recombinant; tags: N-terminal GST; dsDNA, one strand shown. In short, it runs like this:
as §1

Experiment [3] addresses T3, ETV2 (Homo sapiens, UniProt O00321 1-342).
T3 sequence: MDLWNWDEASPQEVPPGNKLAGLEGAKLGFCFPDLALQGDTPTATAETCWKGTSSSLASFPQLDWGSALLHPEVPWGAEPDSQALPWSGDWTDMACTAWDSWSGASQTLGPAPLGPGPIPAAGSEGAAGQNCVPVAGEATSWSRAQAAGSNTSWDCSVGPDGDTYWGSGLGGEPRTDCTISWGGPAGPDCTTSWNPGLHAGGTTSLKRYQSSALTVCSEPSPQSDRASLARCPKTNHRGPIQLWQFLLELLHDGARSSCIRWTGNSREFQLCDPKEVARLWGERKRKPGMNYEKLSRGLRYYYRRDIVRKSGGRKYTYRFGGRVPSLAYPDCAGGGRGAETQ
Conditions: protein: recombinant; tags: N-terminal GST; dsDNA, one strand shown. In short, it runs like this: as §1

Experiment [4] deals with T4, ELF3 (Homo sapiens, UniProt P78545 1-371).
T4 sequence: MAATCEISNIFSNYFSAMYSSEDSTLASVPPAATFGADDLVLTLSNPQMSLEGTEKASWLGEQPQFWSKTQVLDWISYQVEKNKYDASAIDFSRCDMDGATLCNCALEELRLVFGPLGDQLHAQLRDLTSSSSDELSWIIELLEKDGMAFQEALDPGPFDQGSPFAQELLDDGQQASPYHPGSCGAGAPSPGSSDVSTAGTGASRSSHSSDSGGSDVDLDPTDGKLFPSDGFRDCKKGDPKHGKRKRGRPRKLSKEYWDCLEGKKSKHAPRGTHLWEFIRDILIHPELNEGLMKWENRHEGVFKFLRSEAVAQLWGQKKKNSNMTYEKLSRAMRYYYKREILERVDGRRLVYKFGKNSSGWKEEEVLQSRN
To be noted: protein: recombinant; tags: N-terminal GST; dsDNA, one strand shown. The gist of the method: as §1

For experiment [5], the target named is ETV1 (Homo sapiens, UniProt P50549 1-477). Conditions: protein: recombinant; tags: N-terminal GST; dsDNA, one strand shown. In short, it runs like this:
as §1

Experiment [6] deals with T5, ERF (Homo sapiens, UniProt P50548 1-548).
T5 sequence: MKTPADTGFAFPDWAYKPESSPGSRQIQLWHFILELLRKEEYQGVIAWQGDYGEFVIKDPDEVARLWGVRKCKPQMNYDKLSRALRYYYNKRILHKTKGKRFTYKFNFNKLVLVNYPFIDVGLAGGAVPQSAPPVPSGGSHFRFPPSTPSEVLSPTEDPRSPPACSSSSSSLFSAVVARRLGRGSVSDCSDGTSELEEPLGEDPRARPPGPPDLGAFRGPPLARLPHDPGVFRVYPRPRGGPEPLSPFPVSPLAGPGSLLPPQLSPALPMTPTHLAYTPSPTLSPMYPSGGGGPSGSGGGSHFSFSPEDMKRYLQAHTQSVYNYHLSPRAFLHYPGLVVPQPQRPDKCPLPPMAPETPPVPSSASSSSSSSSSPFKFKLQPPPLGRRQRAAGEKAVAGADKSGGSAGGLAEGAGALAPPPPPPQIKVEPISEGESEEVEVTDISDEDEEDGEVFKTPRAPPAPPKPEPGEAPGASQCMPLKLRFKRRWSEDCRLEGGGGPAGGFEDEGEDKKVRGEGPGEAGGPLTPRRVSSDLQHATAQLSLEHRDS
To be noted: protein: recombinant; tags: N-terminal GST; dsDNA, one strand shown. In short, it runs like this:
as §1

The target of experiment [7] is T6, ETV3L (Homo sapiens, UniProt Q6ZN32 1-361).
T6 sequence: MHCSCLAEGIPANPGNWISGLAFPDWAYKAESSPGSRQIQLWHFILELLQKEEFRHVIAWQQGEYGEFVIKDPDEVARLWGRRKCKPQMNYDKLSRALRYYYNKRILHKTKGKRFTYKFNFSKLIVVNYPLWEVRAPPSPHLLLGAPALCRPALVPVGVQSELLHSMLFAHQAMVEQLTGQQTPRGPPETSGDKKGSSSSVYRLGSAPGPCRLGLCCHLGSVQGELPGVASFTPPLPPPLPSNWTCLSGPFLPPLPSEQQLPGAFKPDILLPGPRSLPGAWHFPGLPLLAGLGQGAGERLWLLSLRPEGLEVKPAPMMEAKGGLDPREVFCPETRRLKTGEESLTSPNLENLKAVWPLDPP
Conditions: protein: recombinant; tags: N-terminal GST; dsDNA, one strand shown. In short, it runs like this: as §1

The target of experiment [8] is T7, GABPA (Homo sapiens, UniProt Q06546 1-454).
T7 sequence: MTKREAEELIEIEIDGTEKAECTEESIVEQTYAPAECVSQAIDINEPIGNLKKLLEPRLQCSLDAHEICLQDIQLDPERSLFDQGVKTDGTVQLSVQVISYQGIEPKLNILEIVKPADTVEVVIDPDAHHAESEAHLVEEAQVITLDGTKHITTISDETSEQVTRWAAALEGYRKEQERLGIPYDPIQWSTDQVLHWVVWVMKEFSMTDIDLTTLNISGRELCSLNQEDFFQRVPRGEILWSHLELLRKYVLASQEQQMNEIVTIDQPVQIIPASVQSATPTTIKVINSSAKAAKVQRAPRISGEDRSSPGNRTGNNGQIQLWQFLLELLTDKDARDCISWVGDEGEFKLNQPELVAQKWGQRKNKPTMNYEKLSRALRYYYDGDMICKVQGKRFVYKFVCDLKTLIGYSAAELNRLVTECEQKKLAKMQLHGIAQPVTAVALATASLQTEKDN
Conditions: protein: recombinant; tags: N-terminal GST; dsDNA, one strand shown. In short, it runs like this:
as §1

Experiment [9] has as its target T8, ERG (Homo sapiens, UniProt P11308 1-479).
T8 sequence: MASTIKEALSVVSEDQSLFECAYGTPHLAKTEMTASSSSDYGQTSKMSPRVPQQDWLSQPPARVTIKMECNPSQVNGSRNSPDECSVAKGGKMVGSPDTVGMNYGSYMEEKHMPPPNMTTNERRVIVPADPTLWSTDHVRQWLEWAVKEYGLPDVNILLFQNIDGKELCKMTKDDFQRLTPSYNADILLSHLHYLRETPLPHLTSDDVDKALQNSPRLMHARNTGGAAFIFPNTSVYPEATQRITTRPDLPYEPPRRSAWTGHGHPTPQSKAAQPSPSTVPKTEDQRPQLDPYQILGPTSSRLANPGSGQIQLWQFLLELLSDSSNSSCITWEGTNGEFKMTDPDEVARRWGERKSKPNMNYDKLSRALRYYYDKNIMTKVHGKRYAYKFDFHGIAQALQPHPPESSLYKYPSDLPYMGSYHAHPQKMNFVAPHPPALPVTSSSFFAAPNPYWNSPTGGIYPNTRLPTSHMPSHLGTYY
To be noted: protein: recombinant; tags: N-terminal GST; dsDNA, one strand shown. The gist of the method: as §1

For experiment [10], the target named is ELF1 (Homo sapiens, UniProt P32519 1-619). Conditions: protein: recombinant; tags: N-terminal GST; dsDNA, one strand shown. The gist of the method: as §1
The target of experiment [11] is SPIB (Homo sapiens, UniProt Q01892 1-262). To be noted: protein: recombinant; tags: N-terminal GST; dsDNA, one strand shown. The gist of the method: as §1
The target in experiment [12] is T9, ELK3 (Homo sapiens, UniProt P41970 1-407).
T9 sequence: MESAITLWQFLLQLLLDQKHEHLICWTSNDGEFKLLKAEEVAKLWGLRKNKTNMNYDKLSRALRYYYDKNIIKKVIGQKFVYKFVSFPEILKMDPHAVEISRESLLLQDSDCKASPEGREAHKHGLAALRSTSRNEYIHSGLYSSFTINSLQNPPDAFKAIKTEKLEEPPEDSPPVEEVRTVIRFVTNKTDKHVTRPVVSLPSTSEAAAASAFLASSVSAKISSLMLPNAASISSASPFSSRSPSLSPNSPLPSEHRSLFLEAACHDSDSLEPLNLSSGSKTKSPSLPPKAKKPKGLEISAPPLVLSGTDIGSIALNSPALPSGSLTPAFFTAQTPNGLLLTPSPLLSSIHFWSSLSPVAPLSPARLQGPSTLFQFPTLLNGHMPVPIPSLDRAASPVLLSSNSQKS
Conditions: protein: recombinant; tags: N-terminal GST; dsDNA, one strand shown. In short, it runs like this:
as §1

The target of experiment [13] is HSF1 (Homo sapiens, UniProt Q00613 1-529). To be noted: protein: recombinant; tags: N-terminal GST; chain copies: 3; dsDNA, one strand shown. The gist of the method:
as §1

Chain of ETV1 (P50549 whole entry): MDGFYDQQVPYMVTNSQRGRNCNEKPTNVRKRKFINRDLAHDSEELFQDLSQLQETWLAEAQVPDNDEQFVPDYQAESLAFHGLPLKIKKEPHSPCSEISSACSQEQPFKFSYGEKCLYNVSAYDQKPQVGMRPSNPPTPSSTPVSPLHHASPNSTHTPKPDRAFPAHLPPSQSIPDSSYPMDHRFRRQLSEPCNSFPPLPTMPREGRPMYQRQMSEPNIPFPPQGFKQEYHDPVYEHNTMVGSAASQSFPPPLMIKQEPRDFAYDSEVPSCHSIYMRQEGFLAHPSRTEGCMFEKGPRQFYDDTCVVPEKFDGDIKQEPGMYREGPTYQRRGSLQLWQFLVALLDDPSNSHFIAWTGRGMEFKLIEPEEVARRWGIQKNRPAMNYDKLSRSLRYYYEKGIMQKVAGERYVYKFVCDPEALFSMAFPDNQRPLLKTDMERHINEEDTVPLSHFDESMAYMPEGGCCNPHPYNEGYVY
Chain of ELF1 (P32519 whole entry): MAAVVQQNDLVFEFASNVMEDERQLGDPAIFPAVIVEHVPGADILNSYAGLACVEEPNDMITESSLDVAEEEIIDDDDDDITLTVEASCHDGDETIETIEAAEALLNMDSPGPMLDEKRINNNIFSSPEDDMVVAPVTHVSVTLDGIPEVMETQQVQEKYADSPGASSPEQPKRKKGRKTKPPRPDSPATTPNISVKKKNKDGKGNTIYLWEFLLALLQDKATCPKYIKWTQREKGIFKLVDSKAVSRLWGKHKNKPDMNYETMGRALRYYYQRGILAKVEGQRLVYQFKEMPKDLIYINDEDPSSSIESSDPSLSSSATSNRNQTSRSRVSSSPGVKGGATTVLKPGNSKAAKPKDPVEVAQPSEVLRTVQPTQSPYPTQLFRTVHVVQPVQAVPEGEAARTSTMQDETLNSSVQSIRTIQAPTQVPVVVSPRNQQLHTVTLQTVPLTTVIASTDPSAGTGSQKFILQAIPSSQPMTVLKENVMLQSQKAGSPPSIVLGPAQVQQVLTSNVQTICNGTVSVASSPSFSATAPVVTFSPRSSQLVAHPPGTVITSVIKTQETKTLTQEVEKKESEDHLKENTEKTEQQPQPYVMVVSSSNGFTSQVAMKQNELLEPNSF
Chain of HSF1 (Q00613 whole entry): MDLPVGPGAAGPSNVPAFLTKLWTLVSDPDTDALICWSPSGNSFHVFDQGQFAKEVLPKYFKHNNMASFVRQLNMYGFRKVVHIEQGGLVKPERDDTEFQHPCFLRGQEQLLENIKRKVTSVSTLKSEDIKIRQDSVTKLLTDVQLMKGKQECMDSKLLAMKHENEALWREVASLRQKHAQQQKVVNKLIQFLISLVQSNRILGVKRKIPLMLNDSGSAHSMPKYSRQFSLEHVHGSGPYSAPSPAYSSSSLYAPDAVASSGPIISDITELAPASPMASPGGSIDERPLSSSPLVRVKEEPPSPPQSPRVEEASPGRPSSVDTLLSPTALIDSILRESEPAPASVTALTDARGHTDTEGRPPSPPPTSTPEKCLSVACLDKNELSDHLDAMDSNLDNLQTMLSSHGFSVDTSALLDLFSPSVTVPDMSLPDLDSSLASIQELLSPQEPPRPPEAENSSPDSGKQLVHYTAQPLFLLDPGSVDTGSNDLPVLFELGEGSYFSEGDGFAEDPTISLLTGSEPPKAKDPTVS
Chain of SPIB (Q01892 whole entry): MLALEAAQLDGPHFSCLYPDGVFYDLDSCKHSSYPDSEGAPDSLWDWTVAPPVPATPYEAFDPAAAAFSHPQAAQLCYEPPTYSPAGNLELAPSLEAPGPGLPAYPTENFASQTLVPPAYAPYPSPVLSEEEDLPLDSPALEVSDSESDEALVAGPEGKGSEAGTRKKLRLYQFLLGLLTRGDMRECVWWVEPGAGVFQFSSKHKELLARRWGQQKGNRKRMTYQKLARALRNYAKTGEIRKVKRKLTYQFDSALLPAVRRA

On to TCGTTG, for which the binding signal is 1.01 fold enrichment (6-mer frequency, TF over GST control) in experiment [1]; 1.1 fold enrichment (6-mer frequency, TF over GST control) in experiment [2]; 1.19 fold enrichment (6-mer frequency, TF over GST control) in experiment [3]; 1.07 fold enrichment (6-mer frequency, TF over GST control) in experiment [4]; 1.02 fold enrichment (6-mer frequency, TF over GST control) in experiment [5]; 1.03 fold enrichment (6-mer frequency, TF over GST control) in experiment [6]. In addition, the binding signal in [7] is 1.1 fold enrichment (6-mer frequency, TF over GST control).

Take CGGGCT: the binding signal in experiment [1] was 1.05 fold enrichment (6-mer frequency, TF over GST control); in experiment [8], 1.05 fold enrichment (6-mer frequency, TF over GST control); in [9], 1.02 fold enrichment (6-mer frequency, TF over GST control); in [10] it was 1.04 fold enrichment (6-mer frequency, TF over GST control); in [11], 1.13 fold enrichment (6-mer frequency, TF over GST control); in experiment [12], 1.14 fold enrichment (6-mer frequency, TF over GST control). Moreover, the binding signal was 1.18 fold enrichment (6-mer frequency, TF over GST control) in [2]; 1.07 fold enrichment (6-mer frequency, TF over GST control) in [5]; 1.05 fold enrichment (6-mer frequency, TF over GST control) in [6]; 1.01 fold enrichment (6-mer frequency, TF over GST control) in experiment [7].

For GAGAAG, the binding signal in [13] is 1.22 fold enrichment (6-mer frequency, TF over GST control).

Values taken from paper PMC7862700, “An all-to-all approach to the identification of sequence-specific readers for epigenetic DNA modifications on cytosine”.
